SIRT5 inh: SIRT5 desuccinylase inhibitors, primary screen, biochemical, fluorescence imaging, single point, set 5; NAD-dependent protein deacylase sirtuin-5, mitochondrial (Homo sapiens), Q9NXA8; Purified SirT5, succinyl-peptide AMC, trypsin-coupled fluorescence; inhibition, % at 15 µM; hit rate 1.1% among 330,000; in the data active means inhibition above about 15%; inconclusive means no clear call, values can overlap the other calls
PDI inh: inhibitors of human PDI, primary screen, biochemical, turbidity, single point, plate reader | Protein disulfide-isomerase (Homo sapiens), P07237 | PDI insulin aggregation turbidity, A650, 90 min | inhibition, % at 10 µM | hit rate 0.052% among 350,000;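 active means mean inhibition across replicates of 30% or more, whatever share of single replicates reach that level; inconclusive means mean inhibition below 30% while every single replicate reaches 30%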
HDAC3 inhib: HDAC3 deacetylase inhibitors, primary screen, biochemical, fluorescence, cell-free homogeneous. AID 2718, 2010. recombinant HDAC3, fluorogenic peptide/trypsin coupled. hit rate 0.15% among 320,000. inhibition, % at 8.3 µM. Histone deacetylase 3 (Homo sapiens), O15379; in the data active means inhibition above about 26%, passing the limit was not always enough; inconclusive means no clear call, values can overlap the other calls
ERAP1 inh: human ERAP1 aminopeptidase inhibitors, primary screen, biochemical, single point, plate reader | recombinant ERAP1, Leu-AMC fluorescence, 60 min | inhibition, % at 10.7 µM | hit rate 0.15% among 340,000 | AID 652197, 2013;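 active means mean replicate inhibition of at least 30%, or all replicates individually reaching that 30% level; inactive means mean below 30% and not every replicate reaching it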;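 further: 0% = neutral control wells and 100% = L-leucinethiol positive control wells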
Target sequence (Q9NZ08 whole entry, looked up): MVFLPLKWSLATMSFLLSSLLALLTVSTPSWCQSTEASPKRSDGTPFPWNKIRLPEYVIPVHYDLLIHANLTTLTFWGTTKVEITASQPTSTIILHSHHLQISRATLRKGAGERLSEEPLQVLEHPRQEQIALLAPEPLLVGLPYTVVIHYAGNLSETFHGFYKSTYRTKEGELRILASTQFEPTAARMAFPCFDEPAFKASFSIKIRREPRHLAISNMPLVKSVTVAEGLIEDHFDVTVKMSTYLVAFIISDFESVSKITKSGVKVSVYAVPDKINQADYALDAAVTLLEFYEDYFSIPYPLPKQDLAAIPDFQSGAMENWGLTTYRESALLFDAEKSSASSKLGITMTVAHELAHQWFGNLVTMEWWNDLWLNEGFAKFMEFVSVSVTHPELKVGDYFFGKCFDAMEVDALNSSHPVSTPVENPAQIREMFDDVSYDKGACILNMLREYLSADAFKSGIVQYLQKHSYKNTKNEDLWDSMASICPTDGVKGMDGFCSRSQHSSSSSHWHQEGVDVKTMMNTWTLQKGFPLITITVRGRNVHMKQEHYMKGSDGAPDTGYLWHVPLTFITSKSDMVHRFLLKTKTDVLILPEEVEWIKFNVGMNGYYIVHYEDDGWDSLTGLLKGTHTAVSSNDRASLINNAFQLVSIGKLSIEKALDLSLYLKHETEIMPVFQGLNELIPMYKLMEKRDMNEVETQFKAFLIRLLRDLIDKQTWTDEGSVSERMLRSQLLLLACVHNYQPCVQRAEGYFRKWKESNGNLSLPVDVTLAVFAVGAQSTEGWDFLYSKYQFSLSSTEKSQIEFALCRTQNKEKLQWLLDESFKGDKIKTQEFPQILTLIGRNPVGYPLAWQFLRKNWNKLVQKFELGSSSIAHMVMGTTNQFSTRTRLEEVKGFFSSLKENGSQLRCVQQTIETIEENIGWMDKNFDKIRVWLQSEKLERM
ERp5 inh: inhibitors of ERp5-driven insulin aggregation, primary screen, biochemical, turbidity, absorbance 650 nm, single point | AID 651711, 2012 | hit rate 0.05% among 350,000 | inhibition, % at 9.99 µM | 90 min | Protein disulfide-isomerase A6 (Homo sapiens), Q15084;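 active means mean replicate inhibition above about 25%, with every replicate also reaching it, limit read from the data, passing the limit was not always enough; inconclusive means only one of those two criteria met; inactive means neither criterion met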
Starred values were filed as active, the others as inactive; u = inconclusive; x = not tested or not shown; ! = not confirmed by another sample. Only a selection was taken, and hits are over-represented in it overall.

SMILES	SIRT5 inh	PDI inh	HDAC3 inhib	ERAP1 inh	ERp5 inh
Cn1cnc(S(=O)(=O)N[C@@H]2CC[C@H](CC(=O)NCC3CC3)O[C@H]2CO)c1	-5	x	x	-1	3
CCOc1ccc(NC(=O)C2CCCN2C(=O)Oc2ccccc2)cc1 (stereo not drawn)	2	-6	-6	57*	5
CC(=O)c1cc(-c2ccc(F)cc2)n(CCC(=O)NC(C)(C)C)c1C	20*	-12	-2	14	7
CC1CCC(C(C)C)C(OC(=O)Cn2c(-c3ccccc3)[n+](C)c3ccccc32)C1 (stereo not drawn)	19*!	17	-3	6	4
COC(=O)[C@@]12C[C@@H](CC(=O)NCc3ccccc3)C(=O)N(Cc3cccc4ccccc34)C1=CCC(C)(C)C2	2	x	x	1	-5
COc1cccc(CN(C)C[C@H]2OCc3cn(nn3)CCCC(=O)N([C@@H](C)CO)C[C@H]2C)c1	-4	x	x	2	2
COc1ccc(S(=O)(=O)N(C)C[C@@H]2Oc3ncc(C#CCN(C)C)cc3C(=O)N([C@H](C)CO)C[C@@H]2C)cc1	21*	x	x	-2	-2
CCOC(=O)Cc1nnc(NC(=O)CSc2nnc3c(n2)[nH]c2ccccc23)s1	-1	-4	65*	-1	3
O=C(NCC[C@@H]1CC[C@@H](NS(=O)(=O)c2cccc(F)c2)[C@@H](CO)O1)c1cnccn1	-1	x	x	3	-1
CN(C)N=Nc1ccc(S(N)(=O)=O)cc1	-1	10	2	-5	5
CNC[C@@H]1OCCCC[C@H](C)Oc2ccc(NC(=O)c3ccccc3)cc2C(=O)N([C@H](C)CO)C[C@@H]1C	0	x	x	-1	3
CCOC(=O)C1(Cc2ccccc2)NC(c2ccccc2F)C2C(=O)N(CC)C(=O)C21 (stereo not drawn)	x	-1	3	x	x
CC[N+](C)(CC)CCC(c1ccccc1)C1CCCCC1 (stereo not drawn)	1	2	11	109*	-2
COCC(=O)N(C)C[C@H]1Oc2cc(-c3ccc(C)cc3)ccc2S(=O)(=O)N([C@H](C)CO)C[C@H]1C	-4	x	x	0	-3
CC(C)OCCCn1c(SCC(=O)N2CCc3ccccc32)nc2ccccc2c1=O	21*	13	1	2	-2
C[N+](C)(C)CCCNC(=O)c1ccc(/C=N/O)nc1	-3	3	15	109*	0
O=C(COCC(=O)N/N=C/c1ccccc1F)N/N=C/c1ccccc1F	5	2	4	-1	1
O=C(NCC(=O)N1CCN(C(c2ccccc2)c2ccccc2)CC1)c1ccccc1Br	20*	-2	x	-3	1
C[C@@H]1CN([C@H](C)CO)C(=O)c2cc(NC(=O)c3ccncc3)ccc2O[C@@H](C)CCCCO[C@@H]1CN(C)S(=O)(=O)c1ccccc1	11	x	x	1	5
Cc1cccc2sc(N(CCCN(C)C)C(=O)c3ccc4ncsc4c3)nc12	-2	-8	4	76*	-4
Cc1ccccc1S(=O)(=O)N1CCCCN2[C@H](CO)[C@H](c3ccc(-c4ccccc4)cc3)[C@@H]2C1	14	x	x	4	-7
C[C@H]1CN([C@@H](C)CO)C(=O)c2cccc(NC(=O)Nc3ccc(C(F)(F)F)cc3)c2O[C@@H]1CN(C)C(=O)Nc1cccc2ccccc12	2	x	x	-1	4
C[C@@H]1CCCCO[C@@H](CN(C)S(=O)(=O)c2ccccc2)[C@H](C)CN([C@H](C)CO)C(=O)c2cc(NS(=O)(=O)c3ccccc3)ccc2O1	5	x	x	-1	-7
Cc1ccc(S(=O)(=O)Nc2ccc3c(c2)C(=O)N([C@@H](C)CO)C[C@H](C)[C@@H](CN(C)S(=O)(=O)c2ccccc2)OCCCC[C@H](C)O3)cc1	12	x	x	2	1
C[C@@H]1CN([C@@H](C)CO)C(=O)c2cc(NC(=O)Nc3cccc4ccccc34)ccc2O[C@H]1CN(C)S(=O)(=O)c1ccc(Cl)cc1	1	x	x	-3	8
SMILES	SIRT5 inh	PDI inh	HDAC3 inhib	ERAP1 inh	ERp5 inh
COc1ccccc1Oc1nc2c(c(=O)n(Cc3ccccc3F)c(=O)n2C)n1C	x	-9	-4	x	x
CC(C)C[C@H](NC(=O)C1CCN(C(=O)[C@H](Cc2ccccc2)NC(=O)OC(C)(C)C)CC1)C(=O)O	22*	3	7	-3	1
C[C@H](CO)N1C[C@H](C)[C@H](CN(C)C(=O)NC2CCCCC2)Oc2cc(C#Cc3ccc(F)cc3)ccc2S1(=O)=O	14	x	x	2	5
CC(C)NC(=O)Nc1ccc2c(c1)CC(=O)N([C@@H](C)CO)C[C@@H](C)[C@@H](CN(C)C(=O)NC1CCCCC1)O2	18*	x	x	-1	0
Cc1ccc(S(=O)(=O)NCC[C@@H]2CC[C@H](NC(=O)CC3CC3)[C@@H](CO)O2)cc1	1	x	x	5	2
Cc1oc2c(c(C)cc3oc(=O)c(CC(=O)N[C@H](C(=O)O)C(C)C)c(C)c32)c1C	-5	2	-13	35*	3
O=C(O)c1cccc2c1C(=O)c1ccccc1-2	0	3	2	-3	0
O=C1c2ccccc2C(c2nnnn2Cc2ccccc2)N1Cc1ccc(F)cc1 (stereo not drawn)	-2	x	x	x	8
CO[C@H]1CN(C)C(=O)c2ccc(NC(=O)Nc3cc(F)ccc3F)cc2OC[C@@H](C)N(C(=O)c2cnccn2)C[C@H]1C	4	x	x	-2	-8
CO[C@@H](CN(C)S(=O)(=O)c1ccc(Cl)cc1)[C@H](C)CN([C@H](C)CO)S(=O)(=O)c1cccc(Cl)c1	16*	x	x	-4	0
COc1ccc(S(=O)(=O)N(C)C[C@@H]2Oc3c(NS(C)(=O)=O)cccc3C(=O)N([C@@H](C)CO)C[C@H]2C)cc1	20*!	-1	6	0	8
O=C(/C=C/c1ccc(Br)o1)OCc1nc2ccsc2c(=O)[nH]1	25*	11	-4	4	0
O=C(C[C@@H]1CC[C@H]2[C@@H](COC[C@@H](O)CN2Cc2cccc(C(F)(F)F)c2)O1)NCc1ccncc1	-1	x	x	-1	4
Cc1ccc(-c2ccc([C@@H]3[C@H]4CN(S(=O)(=O)c5cccc(C)c5)CCCCN4[C@H]3CO)cc2)cc1	18*	x	x	3	-5
C=CCNc1ncnc2c1ncn2[C@H]1CN(Cc2cccc3ccccc23)C[C@@H](CO)O1	x	39*	x	-1	-5
Cc1ccc(C(=O)NCCN2C3=NC[C@H](Cc4ccc(O)cc4)N3C[C@H]2Cc2ccc(O)cc2)cc1Br	x	40*	-1	1	1
